High-throughput results from PubChem BioAssay.
KDM5B inh – blocks human KDM5B histone demethylase activity | Potency, µM (titrated, usually from 57.7 µM), actives largely listed as inhibitors | AID 1347165 | Q9UGL1 | 220,000 tested, 2.6% active | KDM5B demethylase, FDH-coupled NADH fluorescence (FDH is formaldehyde dehydrogenase); further: potency means the concentration at half of the fitted maximal effect; 0% is about no effect; nearly all actives have a fitted effect of over 70% in size
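KDM5BΔAP (200 nM final) in 50 mM HEPES pH 7.5, 0.01% Tween-20 was preincubated 10 min at RT with compound over a concentration range. Substrate mix (H3K4me3 12.5 µM, α-KG 25 µM, Fe²⁺, ascorbate, NAD⁺, FDH) was added, and NADH fluorescence change over 30 min gave dose-response curves.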
IP6K1 inh – IP6K1 kinase inhibition; Q92551; IP6K1 kinase, ADP-Glo luminescence, 2 h; stronger effect = lower value; activity change, % (series mostly up to about 58 µM); 140,000 tested, 0.81% active; AID 1645851; in the data active means activity change below about -25%; further: on the % scale 0 is the no-effect control and ±100 the full control effect
Target sequence (Q92551 whole entry, looked up): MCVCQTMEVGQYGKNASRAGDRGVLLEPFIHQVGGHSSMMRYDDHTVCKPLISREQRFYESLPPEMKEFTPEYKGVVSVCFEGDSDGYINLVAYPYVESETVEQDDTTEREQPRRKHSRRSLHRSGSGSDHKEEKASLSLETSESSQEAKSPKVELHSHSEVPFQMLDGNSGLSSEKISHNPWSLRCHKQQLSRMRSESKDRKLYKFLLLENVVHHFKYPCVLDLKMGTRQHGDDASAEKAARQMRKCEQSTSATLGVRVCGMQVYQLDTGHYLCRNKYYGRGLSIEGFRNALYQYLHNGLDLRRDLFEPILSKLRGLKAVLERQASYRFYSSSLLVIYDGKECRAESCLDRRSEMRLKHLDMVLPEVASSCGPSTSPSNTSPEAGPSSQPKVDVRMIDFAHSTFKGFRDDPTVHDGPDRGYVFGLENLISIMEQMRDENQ
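ADP-Glo luminescence measures ADP made by human IP6K1 during a 2 h RT reaction with ATP/IP6 (mix at 1.3 mM/130 uM); top library doses 57.5 and 19.1 uM final.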
* hit, by the source's call; i = inactive; ? = inconclusive; · = no result shown. Only some compounds are listed: those with a hit (about 2.7% of all), similar ones and a draw of the others.

SMILES | KDM5B inh | IP6K1 inh
COc1ccc(Cl)cc1C(=O)NCc1nnc2ccc(-c3ccccc3)nn12 | 25µM* | -3
COc1ccc(OCC(=O)Nc2nonc2C)cc1 | i | ·
CN(C)C(=O)c1cc2cccnn2n1 | 32µM* | 1
C=CCNC(=O)N[C@H]1CO[C@H]2[C@@H]1OC[C@@H]2Nc1nccc(-c2ccc(OC)cc2)n1 | 35µM* | -6
O=C(C1CCCC1)N1CC2(CCN(Cc3c[nH]c4ccccc34)CC2)Cc2ccccc21 | i | -5
CCc1ccc(C(=O)N(C)Cc2cccs2)s1 | i | ·
COc1cccc(C(=O)N2CCN(C(=O)C3CCCO3)CC2)c1 (configuration not stated) | i | ·
CNC(=O)c1cc(C2CC2)nc2onc(C3CCCN3[S+](=O)([O-])c3cccc(C(F)(F)F)c3)c12 (configuration not stated) | · | 5
COCC(=O)N[C@H]1C[C@@H](Cc2cc(CN(C)C)on2)C1(C)C | i | -11
C[C@@H](NC(=O)c1nc2ccccc2[nH]1)c1onc(-c2ccc(F)cc2)c1C(=O)O | 35µM* | 7
O=C(Nc1cccc(C(F)(F)F)c1)c1nc2c(o1)CCN(Cc1ccc(F)cc1)CC2 | 40µM* | 3
O=C1NCC2(CCCN(C(=O)c3cn[nH]c3-n3cnnn3)C2)O1 (configuration not stated) | i | 32
CCCNC(=O)CSc1ncc(-c2ccc(Cl)cc2)o1 | i | ·
O=C(NCCCc1ccccc1)[C@@H]1CCCN1c1nccc(Nc2ccccc2Cl)n1 | · | 1
Brc1ccc(-c2ccnc3nc(-c4cccs4)nn23)cc1 | 7.9µM* | 1
COC[C@@H]1CN(c2cnccn2)C[C@H]1C(=O)NCc1ccccc1OC | 22µM* | 19
COc1cc(NC(=O)C(C)Sc2ncnc3nc[nH]c23)cc(OC)c1OC (configuration not stated) | i | ·
CCCNC(=O)Cc1csc2nc(C)c(-c3cc(C)n(-c4ccc(C)cc4)n3)c(=O)n12 | 28µM* | 13
Cc1ccc(CNC(=O)c2cc(-c3cccnc3)nc3ccc(C)cc23)cc1 | i | ·
CN(Cc1ccc(-c2ccccc2)cc1)C(=O)Cc1cccc(Cl)c1 | i | -2
COc1cccc(-c2ccc(CN3CCCC(N[S+](=O)([O-])c4cccc(C(F)(F)F)c4)C3)cc2)c1 (configuration not stated) | · | 0
Cc1ccccc1N1CCN(C2CCCN(C(=O)CCC3(C)CC3)C2)CC1 (configuration not stated) | i | ·
CCCN1CCc2[nH]cnc2C12CCN(C(=O)c1cnn3ccccc13)CC2 | 25µM* | 5
Cc1cc(C)cc(C(=O)NCCn2ccn3nc(-c4ccc(C)cc4C)cc3c2=O)c1 | 22µM* | -1
COc1ccc(CNC(=O)[C@@H]2Cc3c[nH]c4cccc(c34)[C@H](CC(C)C)N2)cc1 | ? | 4
SMILES | KDM5B inh | IP6K1 inh
COCCN[C@@H]1C[C@@H]2c3[nH]c4ccccc4c3C[C@@H](C(=O)OC)N2[C@H](c2ccc(F)c(F)c2)C1 | 13µM* | -2
CCCOc1cc(C)c(Cl)cc1S(=O)(=O)Nc1cccnc1 | i | ·
COC(=O)N1CCN(c2nc3ncccc3o2)CC1 | ? | -1
COc1ccc(-n2c(=O)c(C(=O)NCc3cccc(Cl)c3)nc3cccnc32)cc1 | · | -6
COc1ccc(S(=O)(=O)Nc2ccc(CCc3nc4ccc(C)cc4[nH]3)cc2)cc1 | i | ·
CCOc1nc2ccccc2nc1N1CCC(C(=O)NC(C)c2ccccc2)CC1 (configuration not stated) | i | ·
Cc1ccccc1C(=O)N1CCC(c2nn(-c3ccccn3)c(=O)[nH]2)CC1 | · | 15
COCCNC(=O)c1ccc2c(c1)N(C)C(CC(=O)N(C)C(C)C)CO2 (configuration not stated) | 28µM* | -10
O=c1c2nc(-c3cccnc3)ccc2ncn1Cc1ccccc1 | i | -4
CN(CCc1ccccn1)c1ccc(-c2nc(COc3ccccc3)no2)cn1 | 28µM* | 11
COCCCn1c(C)cc(C(=O)NCC(=O)N2CCCCCNC(=O)CC2c2ccccc2)c1C (configuration not stated) | i | -1
CCN1CC(C(=O)N2CCN(Cc3cc(OC)ccc3OC)CC2)CC1=O (configuration not stated) | i | -8
COc1cc2c(cc1OC)C(C[C@H]1CN(C(=O)c3ccc(C#N)cc3)CC[C@H]1CC(=O)O)=NCC2 | i | 6
COc1ccc(-c2onc(C)c2C(=O)NCCCCc2ccccc2)cc1 | i | 14
CC(C)n1nc(OC(C)(C)C(=O)NCCc2ccccn2)c2cc(CN3CCOCC3)ccc21 | 28µM* | 8
O=C(c1ccc2cc[nH]c2c1)N1CCC2(CC1)N=C(c1cccc(Br)c1)NO2 | 28µM* | 9
CC(C)(C)OCC(O)CN1CCC(=O)N(Cc2ccccc2)Cc2cc(F)ccc21 (configuration not stated) | · | -8
O=C([C@H]1CCC[C@@H](O)C1)N1CCN(c2ccc3nccn3n2)CC1 | 28µM* | 18
CCOC(=O)[C@H]1[C@@H](O)C(=O)N(Cc2ccccc2)C12CCN(C(=O)C1CCC1)CC2 | · | -1
